Data taken from PubChem BioAssay AID1159580 (chemical genetic matrix, 2015).
“And” between values parts separate entries of the source, which are not always exact repeats. Identical values can stand only once. Screen size: about 5,500 compounds; about 2,000 (36%) were called active. Another 18% or so got no clear call; they are omitted. Rule as the data show it: active = normalized growth mostly below about 0.91 (no sharp cut-off); inconclusive = no clear call, values can overlap the other calls; inactive = mostly above about 0.92. The list shows a part of the results.

Assay: chemical genetic growth profiling, strain panel (AID 1159580);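 also: tested at 20 µM; growth read once vehicle control cultures reached saturation at 30 °C; 1 = growth at the plate median or of vehicle wells; lower values mean less growth of the strain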
Settings: S. cerevisiae deletion strains, growth OD

Measured: normalized growth

CCn1cc(C(=O)O)c(=O)c2cnc(N3CCCC3)nc21
active: locus YAL021C, strain ccr4, hits give low values 0.898
inactive: locus YAL026C, strain drs2, hits give low values 0.956 | locus YAL030W, strain snc1, hits give low values 0.997 | locus YBL061C, strain skt5, hits give low values 1.01 | locus YBR009C, strain hhf1, hits give low values 1.04 | locus YBR021W, strain FUR4, hits give low values 1.03 | locus YBR023C, strain chs3, hits give low values 1 | locus YBR171W, strain sec66, hits give low values 1 | locus YBR229C, strain ROT2, hits give low values 1.01 | locus YBR231C, strain swc5, hits give low values 1.03 | locus YBR279W, strain paf1, hits give low values 0.989 | locus YCL011C, strain gbp2, hits give low values 1 | locus YCL016C, strain dcc1, hits give low values 1 | locus YCL029C, strain bik1, hits give low values 0.997 | locus YCL061C, strain MRC1, hits give low values 1 | locus YCL069W, strain vba3, hits give low values 0.997 | locus YCR088W, strain abp1, hits give low values 1.01 | locus YDL005C, strain med2, hits give low values 1 | locus YDL035C, strain GPR1, hits give low values 1.02 | locus YDL040C, strain nat1, hits give low values 0.991 | locus YDL074C, strain BRE1, hits give low values 1.04 | locus YDL101C, strain DUN1, hits give low values 1.02 | locus YDL134C, strain PPH21, hits give low values 1.03 | locus YDL185W, strain tfp1, hits give low values 1.01 | locus YDL192W, strain arf1, hits give low values 0.993 | locus YDR001C, strain nth1, hits give low values 1.01 | locus YDR069C, strain doa4, hits give low values 1 | locus YDR101C, strain arx1, hits give low values 0.999 | locus YDR137W, strain rgp1, hits give low values 0.95 | locus YDR159W, strain sac3, hits give low values 1.01 | locus YDR162C, strain NBP2, hits give low values 1.01 | locus YDR195W, strain ref2 1.04 | locus YDR297W, strain sur2, hits give low values 1.01 | locus YDR318W, strain mcm21, hits give low values 1 | locus YDR334W, strain swr1, hits give low values 1.01 | locus YDR335W, strain msn5, hits give low values 1 | locus YDR388W, hits give low values 1.01 | locus YDR392W, strain spt3, hits give low values 1.03 | locus YDR502C, strain sam2, hits give low values 1.01 | locus YEL003W, strain gim4, hits give low values 1.01 | locus YEL037C, strain rad23, hits give low values 0.999 | locus YEL061C, strain CIN8 (second series), hits give low values 1 | locus YEL061C, strain CIN8, hits give low values 0.999 | locus YER015W, strain faa2, hits give low values 1 | locus YER016W, strain bim1, hits give low values 1.01 | locus YER110C, hits give low values 1 | locus YER111C, strain swi4, hits give low values 1.02 | locus YER155C, strain BEM2 (second series), hits give low values 0.998 | locus YER155C, strain BEM2, hits give low values 1.01 | locus YER167W, strain BCK2, hits give low values 1.01 | locus YFR010W, strain ubp6, hits give low values 0.997 | locus YGL078C, strain dbp3, hits give low values 1 | locus YGL086W, strain mad1, hits give low values 1 | locus YGL167C, strain pmr1, hits give low values 1.01 | locus YGL173C, strain kem1, hits give low values 1 | locus YGL227W, strain vid30, hits give low values 1.01 | locus YGL240W, strain doc1, hits give low values 1.05 | locus YGL248W, strain PDE1, hits give low values 1 | locus YGL253W, strain hxk2, hits give low values 1.04 | locus YGR078C, strain PAC10, hits give low values 1.01 | locus YGR135W, strain pre9, hits give low values 1.01 | locus YGR252W, strain gcn5, hits give low values 1.12 | locus YHR013C, strain ard1, hits give low values 0.998 | locus YHR027C, strain rpn1, hits give low values 1 | locus YHR030C, strain SLT2, hits give low values 1 and 0.991 | locus YHR079C, strain IRE1 (second series), hits give low values 1 | locus YHR079C, strain IRE1, hits give low values 0.998 | locus YHR094C, strain hxt1, hits give low values 0.999 | locus YHR129C, strain ARP1, hits give low values 1.02 | locus YHR142W, strain chs7, hits give low values 0.962 | locus YHR200W, strain rpn10, hits give low values 0.998 | locus YIL066C, strain RNR3, hits give low values 1.01 | locus YIL073C, strain SPO22, hits give low values 1.1 | locus YIL125W, strain kgd1, hits give low values 1.01 | locus YIR030C, strain dcg1, hits give low values 0.987 | locus YJL092W, strain hpr5, hits give low values 1.01 | locus YJL095W, strain BCK1 (second series), hits give low values 1 | locus YJL095W, strain BCK1, hits give low values 1 | locus YJL115W, strain asf1, hits give low values 0.94 | locus YJL129C, strain trk1, hits give low values 1.11 | locus YJL134W, strain LCB3, hits give low values 1 | locus YJL154C, strain vps35, hits give low values 0.991 | locus YJL164C, strain tpk1, hits give low values 0.99 | locus YJL166W, strain qcr8, hits give low values 0.996 | locus YJL168C, strain set2, hits give low values 1 | locus YJL187C, strain SWE1 (second series), hits give low values 0.997 | locus YJL187C, strain SWE1, hits give low values 1 | locus YJR043C, strain POL32, hits give low values 1.03 | locus YJR066W, strain TOR1, hits give low values 0.982 | locus YJR075W, strain HOC1, hits give low values 1.02
